This note sets out measurements from the supplement of paper PMC7858590.

Several values for one entry are separate records, joined by “and”; a condition that tells them apart may be missing. Identical values can stand only once.

One assay concerns human monocyte-derived macrophages (polarized). In words: cell shape (eccentricity) Z-score vs DMSO control; higher = more elongated, M2-like morphology. The following applies: 5 µM; 24 h; macrophage state: M1-polarized (IFNg + TNFa), cytokines present during treatment. The protocol: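 Primary-screen hits were rescreened on polarized hMDMs with the differentiating cytokines (IL-4 + IL-13 or IFNg + TNFa) kept in the medium during treatment with compound at 5 uM for 24 h. The eccentricity Z-score vs DMSO wells is averaged over experiments.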
For `CC1=CC(=O)CC2C1(C)CCC(C)C2(C)CC/C(C)=C\C(=O)O` (stereo not given), the “cell shape (Z-score)” value was -1.21.

As for `C=C[C@@]1(C)CC(=O)[C@]2(O)[C@@]3(C)[C@@H](O)CCC(C)(C)[C@@H]3[C@H](O)[C@H](OC(C)=O)[C@@]2(C)O1`, the “cell shape (Z-score)” value was -1.28.

`Cn1cncc1[C@@](N)(c1ccc(Cl)cc1)c1ccc2c(c1)c(-c1cccc(Cl)c1)cc(=O)n2C`: the “cell shape (Z-score)” value is -0.763. Still for that read-out and setting: the same measure for `COc1cc2ncnc(Nc3ccc(F)c(Cl)c3)c2cc1OCCCN1CCOCC1`: -0.66. Same read-out and setting: the same measure for `Cc1c(C(N)=O)cc([N+](=O)[O-])cc1[N+](=O)[O-]`: 3.38; for `CC(C)c1ccccc1Cc1cc(C(=O)Nc2ccc(S(=O)(=O)c3ccccc3C(C)(C)C)cc2)c(O)c(O)c1O`: -2.24. The same measure, in the same setting: the same measure for `CN1CCN(CCOc2cc(OC3CCOCC3)c3c(Nc4c(Cl)ccc5c4OCO5)ncnc3c2)CC1`: 4.07; for `COc1cc2nccc(Oc3ccc(NC(=O)Nc4cc(C)on4)c(Cl)c3)c2cc1OC`: 7.92.

As to `CCCCOC(=O)c1ccc(N)cc1`, the “cell shape (Z-score)” value is -0.788.

Consider `O=C(O)C[C@H](O)C[C@H](O)/C=C/c1c(C2CC2)nc2ccccc2c1-c1ccc(F)cc1`, for which the “cell shape (Z-score)” value was found to be 5.72. Still for that read-out and setting: the same measure for `CCN(CC)CCNC(=O)c1c(C)[nH]c(/C=C2\C(=O)Nc3ccc(F)cc32)c1C`: 8.79 and 5.25; for `COc1cc2c(Oc3ccc4[nH]c(C)cc4c3F)ncnc2cc1OCCCN1CCCC1`: 12.3. On the same count and under the same terms, the same measure for `O=C(O)c1ccc2c(c1)nc(Nc1cccc(Cl)c1)c1ccncc12`: 9.47.

Take `COc1cccc(NC(=O)/C=C/c2ccc(Cl)cc2)c1`: the “cell shape (Z-score)” value was 4.58. Still for that read-out and setting: to `CC1(CCOC2OC(CO)C(O)C(O)C2O)CCC2C(=CCC3C(C)(C(=O)O)CCCC23C)C1` (stereo not given) belongs -2.26. As for `CC(=Cc1ccc(C(=O)O)cc1)c1ccc2c(c1)C(C)(C)CCC2(C)C`, the “cell shape (Z-score)” value was -2.82. On the same count and under the same terms, the same measure for `CCOC(=O)N[C@@H]1CC[C@@H]2[C@@H](C1)C[C@H]1C(=O)O[C@H](C)[C@H]1[C@H]2/C=C/c1ccc(-c2cccc(F)c2)cn1`: 5.58; for `CN(C)CC[C@H](CSc1ccccc1)Nc1ccc(S(=O)(=O)NC(=O)c2ccc(N3CCN(Cc4ccccc4-c4ccc(Cl)cc4)CC3)cc2)cc1[N+](=O)[O-]`: 0.862; for `COCc1c(C(C)C)nc(C(C)C)c(/C=C/[C@@H](O)C[C@@H](O)CC(=O)O)c1-c1ccc(F)cc1`: 9.45. On the same count and under the same terms, the same measure for `CC(C)n1cnc2c(NCc3ccccc3)nc(NCCO)nc21`: 0.237; for `O=S(=O)(c1cccc2cnccc12)N1CCNCC1`: 3.08; for `COc1cc(C2OC(c3cc(OC)c(OC)c(OC)c3)C(C)C2C)cc(OC)c1OC` (stereo not given): 4.93. Consider `CCCC(=O)Nc1ncnc2c1ncn2[C@@H]1O[C@@H]2COP(=O)(O)O[C@H]2[C@H]1OC(=O)CCC`, for which the “cell shape (Z-score)” value is 0.117.

The assay is the same for the next values; noted with them: 5 µM; 24 h; macrophage state: M2-polarized (IL-4 + IL-13), cytokines present during treatment.
For `CC1(C)O[C@@H]2C[C@H]3[C@@H]4CCC5=CC(=O)CC[C@]5(C)[C@@]4(F)[C@@H](O)C[C@]3(C)[C@]2(C(=O)CCl)O1`, the “cell shape (Z-score)” value was -13.7. Still for that read-out and setting: to `CCCSc1ccc2[nH]c(NC(=O)OC)nc2c1` belongs -6.38.

`CCN(CCCCOC(=O)c1ccc(OC)c(OC)c1)C(C)Cc1ccc(OC)cc1` (stereo not given): the “cell shape (Z-score)” value is -4.84.

On to `OC(CN1CCNCC1)Cn1c2ccc(Br)cc2c2cc(Br)ccc21` (stereo not given), for which the “cell shape (Z-score)” value was -13.7. On the same count and under the same terms, the same measure for `N#CN=C(NCCCCCCOc1ccc(Cl)cc1)Nc1ccncc1`: -5.22; for `CC(=O)N[C@@H](C(=O)O[C@H]1CCC(C)(C)[C@@H]2CCC3=C(COC3=O)[C@@]12C)C(C)C`: -0.761. Still for that read-out and setting: to `N=C(NCCCCCCNC(=N)NC(=N)Nc1ccc(Cl)cc1)NC(=N)Nc1ccc(Cl)cc1` belongs -10.6 and -7.15; to `O=C(Nc1ccc([N+](=O)[O-])cc1Cl)c1cc(Cl)ccc1O` [Niclosamide.2mM], -6.52; to `CC(=O)O[C@@H]1C[C@H]2C(C)(C)C(=O)C=C[C@]2(C)[C@H]2CC[C@@]3(C)[C@H](c4ccoc4)OC(=O)[C@H]4O[C@]43[C@@]21C`, -8.96. Same read-out and setting: the same measure for `COC(=O)Nc1nc2ccc(C(=O)C3CC3)cc2[nH]1`: -16.3; for `Cc1cc2cc3c(C)cc(=O)oc3c(C)c2o1`: 1.88; for `COCCCC/C(=N\OCCN)c1ccc(C(F)(F)F)cc1`: -6.
